USP1 inh = Inhibitors of USP1/UAF1: Primary Screen; Ubiquitin carboxyl-terminal hydrolase 1 (Homo sapiens), O94782; recombinant USP1/UAF1, Ub-Rhodamine cleavage fluorescence; Potency, µM (doses to about 57.1 µM), for inactives: top-dose activity change, negative = inhibition, actives largely listed as inhibitors; 390,000 tested, 0.23% active; active = well fitted inhibition curve with a large enough effect; inconclusive = small, poorly fitted or top-dose-only effect; inactive = no such curve, though single readings can be large or run the other way; note: potency is the fitted concentration of half-maximal effect; nearly all actives have a fitted effect of over 60% in size
Target sequence (O94782 whole entry, looked up): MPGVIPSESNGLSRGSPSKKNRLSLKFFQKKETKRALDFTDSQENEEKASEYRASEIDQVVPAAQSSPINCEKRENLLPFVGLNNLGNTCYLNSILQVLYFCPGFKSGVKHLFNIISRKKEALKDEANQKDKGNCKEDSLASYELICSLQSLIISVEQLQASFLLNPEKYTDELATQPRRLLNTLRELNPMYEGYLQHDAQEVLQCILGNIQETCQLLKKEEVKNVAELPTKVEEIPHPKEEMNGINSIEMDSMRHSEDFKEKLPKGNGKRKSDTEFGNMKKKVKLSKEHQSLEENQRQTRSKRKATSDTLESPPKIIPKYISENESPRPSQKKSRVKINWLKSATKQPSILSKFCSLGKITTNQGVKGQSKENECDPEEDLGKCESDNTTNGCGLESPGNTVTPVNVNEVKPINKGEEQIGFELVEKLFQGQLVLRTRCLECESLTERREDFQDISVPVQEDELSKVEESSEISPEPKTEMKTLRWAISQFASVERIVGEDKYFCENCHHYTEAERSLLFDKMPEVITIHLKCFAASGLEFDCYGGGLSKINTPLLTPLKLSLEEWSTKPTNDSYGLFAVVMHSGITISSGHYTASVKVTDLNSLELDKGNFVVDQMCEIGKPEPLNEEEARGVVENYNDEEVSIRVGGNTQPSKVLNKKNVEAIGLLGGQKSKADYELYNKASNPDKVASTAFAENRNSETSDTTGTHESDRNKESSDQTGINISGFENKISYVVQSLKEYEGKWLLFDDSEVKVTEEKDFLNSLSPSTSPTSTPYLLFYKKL
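In this screen, compounds sit with the deubiquitinase complex (1nM) for 15 min at room temperature before Ub-Rho is added at 150nM final. Fluorescence rise is then followed for 6 reads every 60 seconds.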
KCNH2 WT inh = qHTS for Inhibitors of KCHN2 3.1: Wildtype qHTS. Voltage-gated inwardly rectifying potassium channel KCNH2 (Homo sapiens), Q12809. U2OS, BacMam KCNH2, thallium flux FluxOr; stronger effect = lower value. activity change, % at 1.84 µM. 340,000 tested, 0.37% active. AID 720551, 2013;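 active = maximum activity change below -70%; inconclusive = maximum activity change between -70% and -50%; inactive = maximum activity change above -50%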
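U2OS cells transduced with wild-type KCNH2 virus are loaded with FluxOr dye for 45 min, and thallium flux is measured in kinetic reads before and after stimulation buffer. Rate constants are normalized to DMSO controls.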
Giardia kill = Small Molecules that selectively kill Giardia lamblia: qHTS; Giardia lamblia trophozoite viability; activity change, % at 7.66 µM, hits read low; 340,000 tested, 0.15% active; AID 540267, 2011; in the data active = activity change below about -80%; inconclusive = between about -30% and that limit;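 note: parasites exposed to compound for two days anaerobically before the ATP read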
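Anaerobic 48 hrs incubation at 37 deg C of 100 trophozoites/well with test compounds; ATPLite 1-Step luminescence, 15-30 min RT, reports cellular ATP as viability.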
KCNH2 3.1 inh = qHTS for Inhibitors of KCHN2 3.1: Mutant qHTS | AID 720553, 2013 | Potassium voltage-gated channel subfamily H member 2, brain isoform KCNH2 3.1 (human) | activity change, % (tested at about 1.8 µM) | 340,000 tested, 0.95% active | U2OS KCNH2 3.1, thallium flux FluxOr; stronger effect = lower value;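 active = maximum activity change below -70%; inconclusive = maximum activity change from -70% to -50%; inactive = maximum activity change above -50%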;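 note: thallium influx rate constant from kinetic fluorescence after stimulation buffer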
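Normalized rate constant (relative to positive and negative DMSO controls) derived from a 2 min kinetic fluorescence read after stimulation; U2OS cells expressing the 3.1 isoform via virus at 1.77 x 10^8 /mL.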
Coupling enz = qHTS Assay for Inhibitors of Fructose-1,6-bisphosphate Aldolase from Giardia Lamblia: Coupling assay counterscreen; AID 2472, 2010; activity change, negative = inhibition, % at 58.2 µM, hits read low; 290,000 tested, 0.67% active; coupling enzyme system counterscreen, AmpLite Red fluorescence; in the data active = activity change below about -30%
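Final compound at 57.5 uM, incubated 10 min at RT with coupling enzyme reagent (glyceraldehyde-3-phosphate), then 20 min with substrate and AmpLite Red detection. Fluorescence read at 525/598 nm; tests interference with the coupling assay, not aldolase inhibition.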
An asterisk follows results filed as active; ? = inconclusive; nt = not tested or not shown; ! = repeats disagree. Rows were chosen to be rich in hits. Some 1.7% of all compounds tested hit in one or more screens of this group. % is set by controls: 0 for no effect and ±100 for the full control effect.

SMILES	USP1 inh	KCNH2 WT inh	Giardia kill	KCNH2 3.1 inh	Coupling enz
COc1ccc(-c2noc(COc3cc(C)c(Br)c(C)c3)n2)cc1OC	8.4%	nt	nt	nt	nt
COc1ccccc1NC(=O)CSc1nnc2c3ccccc3n(C(C)C)c2n1	4.8%	nt	nt	nt	nt
O=C(C1COc2ccccc2O1)N1CCN(c2ccc([N+](=O)[O-])cc2)CC1 (configuration not stated)	2.5%	3.4	18.6	-73.2*	nt
CCN(CC)C(=O)CSc1nc2c(sc(=S)n2-c2ccccc2)c(=O)n1Cc1ccco1	-18.4%	-43.1	8.6	-78.2*	8.5
COc1cc(/C=N/N2C(=O)CSC2=S)ccc1O	-17.7%	0.9	1.6	4.0	0.4
CCN(Cc1ccccc1)C(=O)CN1C(=O)NC(CC)(c2ccc(F)cc2)C1=O (configuration not stated)	1.0%	-83.0*	34.8	-2.9	2.7
C=COC(=O)/C=C/C	nt	nt	nt	nt	-2.0
Cc1ccc(C(=O)Nc2nc(-c3ccc4c(c3)OCCO4)cs2)o1	-15.2%	20.9	nt	2.5	nt
O=C(O)c1ccc(C2CCCCC2)cn1	-13.6%	-1.6	0.5	13.4	-49.2*
CCn1c(-c2cc(-c3cccc(OC)c3)nc3ccccc23)n[nH]c1=S	-6.8%	2.0	-4.7	-78.3*	0.6
CCOC(=O)c1c(C)n(-c2ccc(C)cc2)c2c(C(C(C)=O)C(=O)O)c(Br)c(O)c(O)c12 (configuration not stated)	-21.3%	1.6	3.2	-8.3	-34.4*
COc1ccc(NC(=S)Nc2ccc3nsnc3c2)cc1	5.62µM*	-8.8	5.4	-12.2	-41.4*
Cc1nn2c3c(cnc2c1-c1ccccc1)C(=O)CCC3	-21.7%	-1.9	1.2	1.6	0.6
Cc1cc(C)c2nc(N3CCCN(C(=O)c4ccco4)CC3)c(C#N)cc2c1	-32.3%	-2.5	5.3	nt	-38.8*
COC(=O)CSc1ncc(S(=O)(=O)c2ccccc2)c(=O)[nH]1	-9.2%	4.7	-2.9	-131.0*	6.1
O=S(=O)(NC1CC1)c1ccc(Br)cc1N1CCC[C@H]1CO	-15.3%	9.8	-16.4	4.5	nt
Cc1cc(C)cc(OCC(=O)NNC(=S)NC(=O)C2CC2)c1	-11.4%	-6.6	-2.3	-70.2*	nt
CCOc1nc2c(c(=O)n(C)c(=O)n2C)n1Cc1ccccc1Cl	-20.6%	-14.0	3.7	6.1	0.8
Cc1nc(C)c(-c2ccc(SCc3cccc(F)c3)nn2)s1	-20.8%	-0.4	-8.9	-93.9*	1.2
COC(=O)CCC(=O)OC1(C)C(=O)C2=CN(CCCCO)C(c3ccc(OC)cc3)=CC2=C(Br)C1=O (configuration not stated)	nt	nt	nt	nt	-47.4*!
O=C(Cn1nc2c(cc1=O)CCCC2)NCc1ccccc1	-14.6%	nt	nt	nt	nt
O=[N+]([O-])c1cc(C(F)(F)F)ccc1NCCCCNS(=O)(=O)c1ccc(Cl)cc1	-23.5%	-8.1	-14.6	-103.3*	-2.4
CC(=O)c1cccc(NC(=O)c2cc(-c3ccc4c(c3)OCCO4)on2)c1	-22.3%	nt	nt	nt	nt
Nc1ccccc1-c1nnc2n1CCCCC2	-20.0%	-85.7*	4.7	12.9	2.3
Cc1ccc(NC(=O)c2sc3nc(C)nc(N4CCN(c5ccccn5)CC4)c3c2C)c(C)c1	-15.9%	-7.8	9.1	-70.1*	-2.1
SMILES	USP1 inh	KCNH2 WT inh	Giardia kill	KCNH2 3.1 inh	Coupling enz
CC1CN(C(=O)N2CCC(C(=O)NC3CCCCCC3)CC2)c2cc(Cl)ccc2O1 (configuration not stated)	-22.1%	nt	nt	nt	nt
Cc1nc(N2CCN(c3ccccn3)CC2)c2c(C)c(C(=O)Nc3ccc(Br)cc3C)sc2n1	-17.6%	-42.2	19.9	-98.9*	-0.7
Clc1ccc(N2CCN(Cc3c[nH]c4ncccc34)CC2)cc1	-19.4%	nt	-4.0	-82.0*	0.8
Cc1cc(C)c(S(=O)(=O)Nc2cc(SCC(=O)O)c(O)c3ccccc23)cc1C	?	-5.6	20.8	-4.7	-52.8*
O=C(Oc1ccccc1)C1O[C@@H]1c1ccccc1 (some centres not stated)	nt	nt	nt	nt	-0.4
O=[N+]([O-])c1ccc(N2CCN(Cc3ccccc3)CC2)nc1	?	1.6	-20.3	3.8	-0.6
CC(C)NC(=S)N(C)C1(c2ccccc2Cl)CCCCC1=O (configuration not stated)	-20.0%	-11.9	10.5	-93.2*	-2.8
CCOc1ccccc1NC(=O)C1CCCC1	-8.7%	-83.7*	18.4	3.0	nt
CCOc1ccccc1NC(=S)NC(=O)C1CCCCC1	-17.5%	-6.5	-13.1	1.7	-0.7
CC1CC(C)CN(S(=O)(=O)c2ccc3c(c2)oc(=O)n3CC(=O)NCc2cccnc2)C1 (configuration not stated)	-23.1%	-157.0*	-14.5	-1.9	-1.5
Cc1cc(C)c2c(=N)c3ccccc3n(CCCCCCCCn3c4ccccc4c(=N)c4c(C)cc(C)nc43)c2n1	?	-1.2	-5.7	-6.2	nt
Cc1ccc(NC(=O)C2CCN(c3ncccn3)CC2)cc1F	-10.8%	nt	nt	nt	nt
Cc1ccc(NC(=O)c2nc(S(C)(=O)=O)ncc2N(Cc2ccccc2)Cc2ccco2)c(C)c1	-13.8%	nt	nt	nt	nt
O=C(/C=C/c1cc([N+](=O)[O-])ccc1OC(F)F)Nc1cccc(OC(F)F)c1	-2.0%	-158.3*	1.0	-3.5	3.3
COc1cccc(C2=CC(c3ccccc3)n3ncnc3N2)c1 (configuration not stated)	nt	nt	nt	nt	2.0
COc1ccc(C2=Nn3c(nnc3-c3cccc(OC)c3)SC2)cc1	nt	nt	nt	nt	2.8
CCCNC(=O)NS(=O)(=O)c1ccc(Cl)cc1	-19.2%	18.2	2.5	0.7	0.0
Cc1nn(-c2ccccc2)c(-n2cccc2)c1C(=O)NCCCN1CCN(c2ccccc2F)CC1	-6.6%	nt	nt	nt	nt
COc1ccc(C)cc1NC(=O)c1sc2ncnc(N3CCN(c4ccccn4)CC3)c2c1C	-3.2%	-5.0	0.6	?	-3.0
NS(=O)(=O)c1ccc(CCNCc2cc(Br)ccc2OCc2ccccc2)cc1	-15.9%	-28.2	7.7	-70.2*	3.3
Cc1ccc(S(=O)(=O)C(CNC(=O)c2c(F)cccc2F)c2ccco2)cc1 (configuration not stated)	-15.0%	nt	nt	nt	nt
Cn1nnnc1SCSc1nnnn1C	-7.4%	2.4	-0.5	0.6	-0.9
